Records with an inconclusive call do not appear. For some assays here: Potency and affinity values are given separately. Active and inactive are the calls of the source.

This is an account of results in PubChem BioAssay (NCATS).

For test [1] the following is noted: Ebola virus entry assay, green channel fluorescence.
The conditions of test [2]: Ebola virus entry assay, reporter ratio channel; AC50: Channel type: primary unless noted; outcome: Channel type: primary unless noted.
The conditions of test [3]: Ebola virus entry assay, blue channel (ratio component).
The conditions of test [4]: Ebola virus entry cell assay, ratio channel.
The conditions of test [5]: Ebola virus entry assay, blue channel fluorescence.
The conditions of test [6]: Ebola virus entry reporter assay, green channel fluorescence.
Test [7] is described as follows: qHTS assay for measurement of the activity of small molecule inhibitors on Zika virus induced Caspase-3 activity in human iPSC derived neural progenitor cells (hNPCs) (AID 1224857; active = well fitted curve in the direction sought with a large enough effect; an effect the other way counts as inactive or inconclusive; note: % of control where 0% means no effect; nearly all actives have a fitted effect of over 65% in size). The settings on record: hNPCs ZIKV-induced caspase-3/7, Caspase-Glo luminescence, 6 h; series mostly up to 45.7 µM. The method, boiled down: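 hNPCs seeded 350 cells/well, cultured 16–20 h; compounds added 1 h before ZIKV (2 FFU/cell), 37 C 6 h. Caspase-Glo 3/7 luminescence after 30 min RT; % inhibition from induction scaled to uninfected (0%) and infected (100%) wells.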

Test [8] is described as follows: qHTS assay for measurement of the activity of small molecule inhibitors on Zika virus induced Caspase-3 activity in human astrocytoma cells (AID 1224859; active = well fitted curve in the direction sought with a large enough effect; an effect the other way counts as inactive or inconclusive;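 note: plate controls were ZIKV-infected untreated cells for no effect and uninfected cells for full effect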). The conditions noted are these: SNB-19 ZIKV-induced caspase-3/7, luminescence, 6 h; series mostly up to 45.7 µM. The method, boiled down:
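Luminescence read-out (Caspase-Glo 3/7, 30 min RT) of caspase activity in SNB-19 cells infected 6 h with ZIKV, 2 FFU/cell, after 1 h compound pretreatment; % inhibition from induction normalised to uninfected (0%) and infected (100%) wells.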

The nature of test [9]: qHTS assay to identify small molecule inhibitors of chordoma cells - UCH-1 (AID 1259355; active = well fitted curve in the direction sought with a large enough effect; an effect the other way counts as inactive or inconclusive; note: nearly all actives have a fitted effect of over 55% in size; note: potency is the fitted concentration of half-maximal effect). The conditions noted are these: UCH-1 chordoma viability, CellTiter-Glo, 48 h, combination; series mostly up to 46.1 µM. The method in brief:
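Seed 800 cells per well; incubate overnight at 37 C, 5% CO2. Add test compounds (15 concentrations), then the auranofin–topoisomerase-agent combination. Incubate 48hr, add CellTiter-Glo, wait 30min, read luminescence.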

Test [10] in a line: qHTS assay to identify small molecule inhibitors of chordoma cells - UCH-2 (AID 1259356; active = well fitted curve in the direction sought with a large enough effect; an effect the other way counts as inactive or inconclusive; note: % is set by controls: 0 for no effect and ±100 for the full control effect). The settings on record: UCH-2 chordoma viability, CellTiter-Glo ATP luminescence, 48 h; series mostly up to 46.1 µM.
The nature of test [11]: High-throughput drug toxicity screening in the BPDCN cell line Gen2.2 (AID 1224824).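 Note: cells exposed to compounds for 48 h before reading.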 The conditions noted are these: Gen2.2 BPDCN cells; at 45.8 µM (top of the series). The method, boiled down: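 Gen2.2, 500 cells/well, phenol red-free RPMI/10% FBS/Pen-Strep; 48 h cpd, 37 °C/5% CO2; CTG lum, 15 min RT. Norm: DMSO = 100%, bortezomib 9.2 uM final = 0%.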
A short description of test [12]: Immunotoxin (HA22) sensitization/mitigation study. Vehicle arm (PBS) (AID 1159510). Note: potency is the fitted concentration of half-maximal effect. The conditions noted are these: cancer cells viability with PBS vehicle (HA22 study); series mostly up to 46.1 µM.
Test [13] in a line: Immunotoxin (SS1P) sensitization/mitigation study. Vehicle arm (DMEM) (AID 1159513). Note: potency is the fitted concentration of half-maximal effect. The conditions noted are these: cell viability with vehicle (DMEM); series mostly up to 46.1 µM.

`Cc1cn([C@H]2C[C@H](N=[N+]=[N-])[C@@H](CO)O2)c(=O)[nH]c1=O`: the call in [1], in test [2], in test [3] and in test [4] was inactive.
Regarding `CC[C@H](C)C(=O)O[C@H]1C[C@@H](C)C=C2C=C[C@H](C)[C@H](CC[C@@H]3C[C@@H](O)CC(=O)O3)[C@H]21`, the outcome in test [1], in test [2], in test [3] and in test [4] was inactive.
Turning to `CCCN1C[C@H](CSC)C[C@@H]2c3cccc4[nH]cc(c34)C[C@H]21`, the compound was called inactive in test [1], in test [5] and in test [4]. Besides, in [2], the concentration at half-maximal activity (AC50) was 7.94 µM (active).
As to `NNc1nncc2ccccc12`, the result in test [1], in [2], in test [3], in test [6] and in test [4] was inactive.
As to `CCc1nc(N)nc(N)c1-c1ccc(Cl)cc1`, the outcome in [1], in test [5] and in test [4] was inactive. The concentration at half-maximal activity (AC50) in test [2] was 39.8 µM (active).
Turning to `CC/C=C(\C(=O)N[C@@H]1C(=O)N2C(C(=O)OCOC(=O)C(C)(C)C)=C(COC(N)=O)CS[C@H]12)c1csc(N)n1`, the result in test [1], in test [2] and in test [3] was inactive.
`NC(=O)OCC(COC(N)=O)c1ccccc1`: the outcome in [1], in [2], in test [3], in test [6] and in test [4] was inactive.
In the case of `C[C@](N)(Cc1ccc(O)c(O)c1)C(=O)O`, the call in test [1], in [5] and in test [4] was inactive. Moreover, the AC50 in test [2] was 22.4 µM (active).
With `COc1cc2nc(N3CCN(C(=O)C4CCCO4)CC3)nc(N)c2cc1OC` (centres undefined), the result in test [1], in test [5], in test [6] and in [4] was inactive. Also, in [2], the AC50 is 28.2 µM (active).
Regarding `CCCC(CCC)C(=O)O`, the compound was classed as inactive in test [1], in test [2], in test [3], in test [6] and in [4].
In the case of `Cc1ccc(S(=O)(=O)NC(=O)NN2CC3CCCC3C2)cc1` (centres undefined), the compound was called inactive in [1], in test [2], in test [3], in test [6] and in [4].
Consider `O=C(O)C1(C(=O)O)CCC1.[NH2-].[NH2-].[Pt+2]`, for which the compound was classed as inactive in test [1], in [5], in [2] and in test [4].
Turning to `NC(=O)N/N=C/c1ccc([N+](=O)[O-])o1`, the outcome in test [1], in test [2] and in [3] was inactive.
As for `CC(COc1ccccc1)N(CCCl)Cc1ccccc1` (centres undefined), the outcome in test [1], in test [5], in [6] and in test [4] was inactive. Besides, the half-maximal activity concentration (AC50) in test [2] is 17.8 µM (active).
With `C[C@]12CC[C@H]3[C@@H](CCC4=CC(=O)CC[C@@H]43)[C@@H]1CC[C@@H]2OC(=O)CCc1ccccc1`, the outcome in test [1], in test [2], in test [3], in test [6], in test [4] and in test [8] was inactive. For the same compound, in [7], the Potency result is “inactive”.
Regarding `O=C(NC(O)C(Cl)(Cl)Cl)NC(O)C(Cl)(Cl)Cl` (centres undefined), the outcome in test [1], in test [2], in test [3] and in [8] was inactive. Also, the Potency entry in test [7], in test [9] and in test [10] was “inactive” throughout.
For `CC(=O)[C@H]1CC[C@H]2[C@@H]3CC[C@H]4C[C@](C)(O)CC[C@]4(C)[C@H]3CC[C@]12C`, the compound was called inactive in [1], in test [2], in test [3] and in [8]. Moreover, the Potency result in test [7], in [9] and in test [10] was “inactive” in each case.
With `CC[N+](CC)(CC)CC`, the call in test [1], in [2], in test [3] and in test [8] was inactive. Further, the Potency result in test [9] and in test [10] was “inactive” in each case.
For the compound `NCC(O)c1ccc(O)cc1` (centres undefined), the call in [1], in [2], in [3] and in test [8] was inactive. Further, the Potency result in test [7], in test [9] and in test [10] was “inactive” each time.
As for `Cc1cccc(C)c1NC1=NCCCS1`, the outcome in test [1], in [2], in test [3] and in test [8] was inactive. For the same compound, the Potency entry in test [7], in test [9] and in [10] was “inactive” throughout.
`O=C(O)c1ccc2[nH]cc(CCCCN3CC=C(c4ccccc4)CC3)c2c1`: the outcome in [1], in [2], in [3] and in [8] was inactive. The Potency entry in [7], in test [9] and in test [10] was “inactive” throughout.
In the case of `Cc1ncc(CNC(=O)N(CCCl)N=O)c(N)n1`, the result in test [1], in test [2], in [3] and in test [8] was inactive. Besides, the Potency result in test [7], in [9] and in [10] was “inactive” throughout.
Regarding `COc1ccc2c(c1OC)CN1CCc3cc4c(cc3C1C2)OCO4` (centres undefined), the compound was called inactive in test [1], in test [2], in [3] and in [8]. Besides, the cell viability, % of control (lower = more cytotoxic) in test [11] stood at 173%. The Potency entry in test [7], in test [9] and in test [10] was “inactive” each time.
`CCC(C)n1ncn(-c2ccc(N3CCN(c4ccc(OC[C@H]5CO[C@](Cn6cncn6)(c6ccc(Cl)cc6Cl)O5)cc4)CC3)cc2)c1=O` (some centres undefined): the compound was called inactive in [1], in test [2] and in [3]. For the same compound, in test [4], the AC50 was 2 µM (active). For the same compound, the Potency in test [12] is 743 nM (active); in test [13] it was 16.6 µM (active).
For the compound `Clc1cccc(N2CCNCC2)c1`, the compound was called inactive in test [1], in test [2], in test [3] and in test [8]. The Potency result in [7], in test [9] and in [10] was “inactive” each time.
With `CC(C)(N)Cc1ccc(Cl)cc1`, the compound was classed as inactive in test [1], in [2], in test [3] and in [8]. Further, the Potency entry in test [9] and in test [10] was “inactive” each time.
Take `CC[N+]1(C)CCCC(OC(=O)C(O)(c2ccccc2)c2ccccc2)C1` (centres undefined): the compound was called inactive in test [1], in test [2], in test [3] and in [8]. The Potency result in [9] and in [10] was “inactive” each time.
Take `O=C1CCc2ccc(OCCCCN3CCN(c4cccc(Cl)c4Cl)CC3)cc2N1`: the compound was classed as inactive in [1], in test [2] and in test [3]. In addition, in test [4], the AC50 is 14.1 µM (active).
Turning to `O=[N+]([O-])c1cc([As](=O)(O)O)ccc1O`, the compound was classed as inactive in test [1], in test [2], in [3] and in test [8]. In addition, the Potency entry in test [7], in [9] and in test [10] was “inactive” each time.
For the compound `c1ccc2c(c1)OCC(C1=NCCN1)O2` (centres undefined), the compound was classed as inactive in test [1], in [3] and in [8]. Further, the AC50 in [2] is 35.5 µM (active). For the same compound, the Potency in [9] is 31.6 µM (active).
